Experimental data from ChEMBL document CHEMBL1157539, “Thousands of chemical starting points for antimalarial lead identification” (Nature, 2010).

System: HepG2
Assay: GSK_TCMDC: Percent inhibition of human HepG2 cell line. Test compounds present at 10uM.
Format: functional

SMILES	Inhibition [%]
O=C(N[C@H]1CCN(Cc2ccc(OCCN3CCNCC3)c(Cl)c2)C1)c1ccc(Cl)c(Cl)c1.O=C(O)C(F)(F)F	50
CN1CCC(NCc2cccc(-c3nn(C)c4nc(NC5CCCC5)ncc34)c2)CC1	1
CCCN(CC1CC1)c1ncc(-c2cccc(CNCCC3CCCN3C)c2)cn1 (configuration not stated)	77
CCC[C@@H](/C=N/N(C)C(=O)OC(C)(C)C)NC(=O)[C@H](CC(C)C)NC(=O)c1cc2cccc(OC)c2o1	5
CCN(CC)CCN(Cc1ccc(-c2ccc(C(F)(F)F)cc2)cc1)C(=O)Cn1c(CCc2c(F)cc(F)cc2F)nc(=O)c2ccccc21.O=C(O)C(O)C(O)C(=O)O	39
Cc1sc(N2CCCCC2)nc1C(=O)Nc1ccc(F)cc1C(F)(F)F.O=C(O)C(F)(F)F	0
CC(=O)Nc1cccc(Nc2nccc(Nc3ccc(Oc4ccccc4)cc3)n2)c1.Cl	15
Cc1cnc(CN(Cc2ccc(-c3ccc(CNCCc4ccc(S(C)(=O)=O)cc4)cn3)cc2)C(=O)c2ccc([N+](=O)[O-])c(C)c2)cn1.O=C(O)C(F)(F)F	0
O=C(Nc1ccc(Cn2ncc(N3CCCNCC3)c(Cl)c2=O)cc1)Nc1cc(F)cc(C(F)(F)F)c1.O=C(O)C(F)(F)F	35
COc1cc(C(=O)N2CCOC(CCN3CCC4c5ccccc5CC43)(c3ccc(Cl)c(Cl)c3)C2)cc(OC)c1OC (configuration not stated)	32
O=C(Nc1cccc(-c2ccc(-c3nc4cc(C(F)(F)F)ccc4[nH]3)cc2)c1)c1c[nH]cn1	16
CC(C)COc1ccc(Cl)cc1Cc1ccc(-c2nc3cc(F)c(F)cc3[nH]2)o1	27
Cc1ccc2c(-c3ccc([N+](=O)[O-])o3)cc(C)nc2c1	20
CCN(CC)CCN(Cc1ccc(-c2ccc(C(F)(F)F)cc2)cc1)C(=O)Cn1c(CCc2ccc(F)c(C#N)c2)nc(=O)c2ccccc21.O=C(O)C(O)C(O)C(=O)O	18
Cl.N=c1n(CCN2CCCCC2)c2ccccc2n1CC(O)c1cccc(Br)c1 (configuration not stated)	25
CCOc1ccccc1CCNC(C)Cc1ccc(C(=O)Nc2ccc(CC(C)NCCc3cccc(Cl)c3)cc2)cc1 (configuration not stated)	100
Cl.O=C(Nc1ccc(C(=O)OCC2CCCN3CCCCC23)cc1)c1ccc(Cl)c(Cl)c1 (configuration not stated)	20
O=C(O[C@@H]1CN[C@H](C#Cc2cc3ncnc(Nc4ccc5c(cnn5Cc5cccc(F)c5)c4)c3s2)C1)N1CCCC1	9
CN(C)Cc1cccc(-c2ccc(NC(=O)c3ccc4c(=O)n(CC5CCCO5)cnc4c3)cc2)c1 (configuration not stated)	28
COc1ccccc1-c1csc(C(=O)NC2CCCCN(Cc3ccc(C(C)(C)C)cc3)C2)c1.O=C(O)C(F)(F)F (configuration not stated)	13
Cc1cc(N[C@@H](CC(C)C)C(=O)NCc2cccc(F)c2)nc(NCCc2ccc(F)cc2)n1.O=C(O)C(F)(F)F	0
Cc1cc(NCCCOc2ccc(Cl)cc2)nc(NCc2ccccc2)n1.Cl	45
CCOC(=O)Cn1ccc2c(NCc3ccccc3)nc(C)nc21	64
Cl.N=C(N)Nc1ccc(NC(=O)Nc2ccc(NC(=N)N)cc2)cc1	0
Cn1ncc2ccc(Nc3nccc(-c4ccc5c(c4)c(N)nn5C)n3)cc21	48
N#Cc1ccc(N2CCN(Cc3ccc(-c4ccc(-c5nc6cc(C(F)(F)F)ccc6[nH]5)cc4)cc3)CC2)nc1.O=C(O)C(F)(F)F	19
CCOC(=O)c1ccc(N2CCN(c3cc(C)ccc3C)CC2)c(NC(=O)Nc2ccc(Cl)c(Cl)c2)c1	7
